From PubChem BioAssay
HDAC3 inhib – HDAC3 deacetylase inhibitors, primary screen, biochemical, fluorescence, cell-free homogeneous; Histone deacetylase 3 (Homo sapiens), O15379; recombinant HDAC3, fluorogenic peptide/trypsin coupled; inhibition, % at 8.3 µM; 320,000 compounds, 0.15% hits; in the data active = inhibition above about 26%, passing the limit was not always enough; inconclusive = no clear call, values can overlap the other calls
NPR1 activator – GC-A stimulated cGMP production enhancers – HEK293 GC-A cells, cGMP TR-FRET, EC30 ANP, primary screen; Atrial natriuretic peptide receptor 1 (Homo sapiens), P16066; 0% at EC30 ANP, 100% saturating ANP; activation, % at 10 µM; 370,000 compounds, 0.14% hits; in the data active = activation above about 40%
ALR inh – inhibitors of human ALR sulfhydryl oxidase, primary screen, biochemical, H2O2 detection, HRP-luminol luminescence, single point | FAD-linked sulfhydryl oxidase ALR (Homo sapiens), P55789 | purified ALR, DTT oxidation | inhibition, % (test concentration not listed) | 290,000 compounds, 3.8% hits | AID 485317, 2010;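 active = mean replicate inhibition above about 79%, with every replicate also reaching it, limit read from the data; inconclusive = only one of the two criteria met; inactive = mean below limit and not every replicate reaching it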
GC-B act – human GC-B receptor activators, primary screen, HEK293 GC-B cells, cGMP TR-FRET, EC30 CNP; AID 1920062, 2024; activation, % at 10 µM; 0% at EC30 CNP, 100% saturating CNP; 370,000 compounds, 0.11% hits; Atrial natriuretic peptide receptor 2 (Homo sapiens), P20594;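 active = activation at 10 µM reaching about 35% in either raw or pattern-adjusted values, limit read from the data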
Numbers stand for hits; 0 = inactive; ? = inconclusive; - = not tested or not shown. This is one part of a sample in which hits are shown more often than they occur.

SMILES | HDAC3 inhib | NPR1 activator | ALR inh | GC-B act
CCOc1c(Br)cc(CNc2ccc(N3CCOCC3)cc2)cc1OC | 0 | 0 | 98 | 0
Cc1c(Br)c([N+](=O)[O-])nn1C(C)C(=O)N1CCc2ccccc2C1 (stereo not given) | 0 | 0 | 0 | 0
COc1ccccc1N1CCN(/N=C\c2sccc2C)CC1 | 0 | 0 | 94.7 | 0
Cn1c(=O)[nH]c(=O)c2c1[nH]c(=S)n2Cc1ccc(Cl)cc1 | 0 | 0 | 99 | 0
Brc1cccc(CN2CCCCCC2)c1 | 0 | 0 | 0 | 0
CCC(=O)Nc1nc(C)c(-c2csc(Nc3cccc(C(=O)O)c3)n2)s1 | 0 | 0 | 88 | 0
CC(=O)/C=N/Nc1ccccc1 | 0 | 0 | 0 | 0
O=C(CC1C[C@H](C(=O)N2CCOCC2)[C@@]2(CCC3CCCC3)c3[nH]c4ccccc4c3CCN2C1=O)NCCC1=CCCCC1 (stereo not given in full) | 0 | 0 | - | 0
CCCCCCn1c(-c2ccc(Cl)cc2Cl)csc1=Nc1ccccc1 | - | 0 | - | 0
COc1ccc(NC2CCCN(C(=O)CCCn3cncn3)C2)cc1OC (stereo not given) | 0 | 0 | 94 | 0
Cc1c(Cc2ccccc2)c(=O)oc2cc(O)cc(O)c12 | 0 | 0 | 78 | 0
COc1cccc(NC(=S)Nc2ccc(O)cc2)c1 | 0 | 0 | 99 | 0
CCCc1c(O)nc(SCC(=O)NCCc2ccc(OC)c(OC)c2)[nH]c1=O | 0 | 0 | 98.1 | 0
CCOC(=O)N1CCC(NC(=O)c2cc(-c3ccc(F)cc3)[nH]c2C)CC1 | 0 | 0 | 98.2 | 0
O=C(/C=C/[C@H]1O[C@@H](n2ccc(=O)[nH]c2=O)[C@H](O)[C@@H]1O)NCc1cccs1 | - | 0 | - | 0
CCN1C(=O)N/C(=C/c2cc(C)n(Cc3ccccc3)c2C)C1=O | 0 | 0 | - | 0
CCOC(=O)CSc1nc(C)cc(=O)[nH]1 | 0 | 0 | 0 | 0
CCCCN(C)CCCNC(=O)c1cccc(N2CCCC2=O)c1 | 0 | 0 | 0 | 0
Cc1cccc(C(=O)N(Cc2ccc(C)o2)C2CCS(=O)(=O)C2)c1 (stereo not given) | 0 | 0 | 0 | 0
CN1/C(=C/c2cccc[n+]2CCO)Sc2ccccc21 | 0 | 0 | 0 | 0
Cc1ccc(C)c(NC(=O)NNS(=O)(=O)c2ccc(C)c(C)c2)c1 | 0 | 0 | 85.4 | 0
COC(=O)c1cc(NC2c3ccccc3C(=O)N2Cc2ccco2)cc(C(=O)OC)c1 (stereo not given) | - | 0 | 0 | 0
C#CCCN([C@H](C(=O)OC)C(C)C)S(=O)(=O)c1ccccc1Br | - | 0 | - | 0
Cc1ccc(C(=O)NCCc2ccccn2)cc1S(=O)(=O)N1CCOCC1 | 0 | - | 0 | -
CCCCNc1ccc2c(c1)OC[C@H](Cc1ccccc1)NS2(=O)=O | - | 0 | - | 0
SMILES | HDAC3 inhib | NPR1 activator | ALR inh | GC-B act
COc1ccccc1NC(=O)Nc1ccc(F)c(F)c1 | 0 | 0 | 0 | 0
CN(C(=O)c1cccc(NC(=O)Cc2ccc(NC(=O)C3CCN(C(=O)CCc4ccccc4)CC3)cc2)c1)C1CCCC1 | - | 0 | - | 0
Cc1ccc(-n2c(-c3ccco3)n[nH]c2=S)cc1 | 0 | 0 | 88 | 0
Cc1ccc2c(c1)-c1c(cnn1CC(=O)NCCc1ccccc1F)CO2 | - | 0 | - | 0
CCS(=O)(=O)CCSc1nc2ccccc2s1 | 0 | 0 | 99.0 | 0
COc1ccc(OC)c(NCc2nnc(-c3ccccc3)o2)c1 | 0 | 0 | 99 | 0
Nc1ccc(N2CCN(C(=O)c3ccco3)CC2)cc1 | 0 | 0 | 99 | 0
CCC1(C)OC(=O)N2CCc3c(C)[nH]c4c(C)ccc(c34)C21C (stereo not given) | - | 0 | 98 | 0
Cc1ccc(NC(=O)CSc2nc(=O)n(CCCN3CCOCC3)c3c2CCCC3)cc1 | 0 | 0 | 97.5 | 0
O=C(COC(=O)/C=C/c1ccccc1)NC1CCCC1 | 0 | 0 | 0 | 0
COc1ccccc1C(=O)CN1C(=O)NC2(CCCCCC2)C1=O | 0 | 0 | 0 | 0
CC(C)CC(=O)Nc1nnc(S(=O)(=O)N(C)Cc2ccco2)s1 | 0 | - | 0 | -
